# Experimental data published in PubChem BioAssay AID743279 (National Center for Advancing Translational Sciences (NCATS), 2014).
# The whole screen tested about 360,000 compounds, of which about 17,000 (4.7%) were called active. Inconclusive results (about 5%) are left out. Shown is part of a subset that was picked to be rich in actives. A number with no mark means an inactive call. No stated cut-off is given here; in the data, active means activity change below about -50%; inconclusive means mostly about -30% to -49%; inactive means weaker than that.
# Test: qHTS for Inhibitors of Inflammasome Signaling: IL-1-beta AlphaLISA Primary Screen
# Conditions: THP-1 LPS/ATP IL-1B secretion, 16 h; at 57.5 µM, active compounds read low
# Procedure, shortened: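 THP-1 cells pretreated 1 hr with compounds (up to 57.5 uM final), then stimulated with LPS (250 ng/mL final) plus ATP (1.25 mM final); secreted IL-1B measured by AlphaLISA after 16 hr, decreased signal indicating inhibition.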
# On the % scale 0 is the no-effect control and ±100 the full control effect.
row,Compound,activity change
1,CC(NC(=O)COC(=O)c1ccc2ccccc2n1)c1ccccc1 (stereo not drawn),2.13%
2,O=C(NCc1ccccc1)C1=C[C@@H](C2CCCCC2)C[C@@H](OCc2ccc(CO)cc2)O1,-17.5%
3,CC(=O)c1c(C)[nH]c(C(=O)COC(=O)c2cccc(S(=O)(=O)N(C)c3ccccc3)c2)c1C,-12.5%
4,CC(=O)c1c(C)[nH]c(C(=O)COC(=O)CCOc2ccc(C)cc2)c1C,-89.1% (active)
5,CCC(C(=O)NC1CCCC1)N(C(=O)c1snc(C(N)=O)c1N)c1ccc2c(c1)OCCO2 (stereo not drawn),-12.2%
6,C=CCNc1scc(-c2ccccc2)[n+]1CC=C,-19.1%
7,Cc1ccc(S(=O)(=O)/N=C2\C=C(NS(=O)(=O)c3ccc(C)cc3)C(=O)c3ccccc32)cc1,57.7%
8,Cc1ccc(C2C(C#N)C(C#N)N3CCCN23)cc1 (stereo not drawn),0.442%
9,C#CCOCCOCCOCCNc1nc(N2CCN(C(=O)Cn3cc(CCO)nn3)CC2)nc(N2CCN(C(=O)[C@H](CCCCN)n3cc(CCCC)nn3)CC2)n1,2.45%
10,CCCCN(CCCC)C(=O)CCS(=O)(=O)c1ccc2c(c1)n(C)c(=O)c(=O)n2C,7.06%
11,NC1=NC(=O)S/C1=C\c1ccc(O)cc1,-9.74%
12,Nc1nc2c(Br)ccc(Br)c2cc1C(=O)NCCc1ccccc1,0%
13,O=C(OCCOc1ccccc1Cl)c1cc(S(=O)(=O)N2CCCCC2)ccc1N1CCOCC1,11.6%
14,C[C@@H]1Cn2cnc(C(=O)Nc3ccc(CNC(=O)OC(C)(C)C)cc3)c2C(=O)N1,-13.5%
15,Cc1cc(O)ccc1NC1=CC(=O)CC(C)(C)C1,-0.895%
16,COc1cc2c(cc1OC)C(Cc1cc(OC)c(OC)cc1[N+](=O)[O-])=NCC2,-58.9% (active)
17,CC1=C(N2CCN(c3ncccn3)CC2)CCC1=O,8.92%
18,O=C(NCCS(=O)(=O)N1CCN(c2ccccc2)CC1)c1cc(=O)c2ccccc2o1,-1.79%
19,COc1cccc(/C=C/c2ccc3ccccc3n2)c1OC(C)=O,-103% (active)
20,CCC(CO)Oc1cc(NC(=O)c2ccc(Cl)cc2)c2ncn(C(C)C)c2c1 (stereo not drawn),-3.64%
21,COc1cccc(C(NC(C)=O)c2nc(-c3ccccc3OC)cs2)c1 (stereo not drawn),9.34%
22,CCCCc1nc2ccc(F)cc2cc1C,8.78%

row,Compound,activity change
1,CCCCCCCCn1c2c(c(=N)c3c1CCC3)CCCC2,-89.8% (active)
2,Cc1ccc(NC(=O)Cn2c(C)csc2=O)cc1,-15.7%
3,CCCC(O)(CCC)C(=O)NN(C(=O)CCl)c1cccc(C)c1,-219% (active)
4,C[C@H]1CN([C@@H](C)CO)C(=O)c2cc(-c3cccc(F)c3)cnc2O[C@@H]1CN(C)S(C)(=O)=O,7.01%
5,Cc1ccc(C(=O)NNC(=O)OC(C)(C)C)c(Cl)c1,-7.82%
6,CN(CC(=O)Nc1cccc(F)c1)C(=O)CC1CCCC1,0.0851%
7,Cc1ccc(C(CNC(=O)Nc2ccccc2)N2CCN(C)CC2)cc1 (stereo not drawn),-19.3%
8,COc1ccc(CCNc2nc(-c3cccc(NC(C)=O)c3)cs2)cc1OC,-53.6% (active)
9,CC1CCCCC1NC(=O)CO/N=C/c1ccc(OC(F)F)cc1 (stereo not drawn),-0.145%
10,O=C(O)CC12CC3CC(C1)CC(n1ncc(NCc4ccc(F)cc4)c(Cl)c1=O)(C3)C2,-16%
11,CCC(C)(C)n1nnnc1C(c1ccc(OC)c(OC)c1)N1CCN(C(=O)c2ccco2)CC1 (stereo not drawn),1.37%
12,CN(C)/C(=N\OC(=O)c1ccccc1)c1nonc1N,23.1%
13,COC(C[C@H](O)CC(=O)[C@@H](C)OCc1ccccc1)OC,-16.6%
14,CC(=O)OC1CCC2(C)C(=CCC3C4CC(=O)N(O)C(=O)C4(C)CCC32)C1 (stereo not drawn),-9.48%
15,O=C1NN(c2ccccc2)C(=O)/C1=C/c1ccc(-c2cccc(C(=O)O)c2)o1,-4.59%
16,COC1=CC(=O)OC(C)(c2ccccc2)C1 (stereo not drawn),9.74%
17,NC(c1csc(NC(=O)Nc2ccccc2Oc2ccccc2)n1)c1ccccc1Cl (stereo not drawn),-71.7% (active)
18,O=C(Nc1cccc(-c2cscn2)c1)C1CCN(Cc2ccsc2)CC1,-28.7%
19,O=c1cc(CN2CCCCCCC2)c2c(ccc3ccccc32)o1,25.6%
20,C[C@H](O)[C@@H]1C(=O)N2CCc3ccc(N4CCOCC4)cc3[C@@H]2C[C@@H]1N(C)C(=O)C(C)(C)C,0%
21,CC(=O)Oc1ccc(-c2nc3c(C)cccc3c(=O)o2)cc1,24.4%
22,Clc1c(OCCCn2ccnc2)ccc2ccccc12,-77% (active)

row,Compound,activity change
1,O=C(CSc1n[nH]c(=O)n1-c1ccccc1)Nc1ccccc1C(F)(F)F,14.4%
2,O=C(Nc1ccc(S(=O)(=O)Nc2ccccn2)cc1)c1ccccc1,inactive
3,COc1ccc(S(=O)(=O)NC(C)C)cc1C(=O)NC1CCCCC1,2.99%
4,O=C(NCc1ccc(Cl)c(Cl)c1)c1cccnc1,3.6%
5,COc1ccc(N/C=C(\C2OC(=O)c3ccccc32)[N+](=O)[O-])cc1 (stereo not drawn),-0.0924%
6,Cc1nnc(N/N=C/c2ccccn2)[nH]c1=O,266%
7,Cc1ccc(-c2nc(-c3ccncc3)no2)c(C)c1,-25.6%
8,CCOc1cc(/C=N/NC(=O)CN2CCCCC2)ccc1O,2.69%
9,Cc1cccc(NC(=S)NCCN(C2CCCCC2)C2CCCC2)c1,-63.3% (active)
10,CC12CCCCC1=CC(=O)CC2 (stereo not drawn),13.3%
11,CC(C)Oc1cc(F)ccc1-c1cc(C(=O)Nc2ccc(F)cc2)[nH]n1,-25.4%
12,CCc1nc2ccc(C(=O)NC3CCN(Cc4ccccc4)CC3)cn2c1N(C)CCN1CCOCC1,-15.7%
13,CN(C)Cc1ccc(F)cc1Sc1cc(Cl)ccc1Cl,4.08%
14,CCOC(=O)Nc1ccc2c(c1)N(C(=O)CCCl)c1ccccc1[S@]2=O,-96.5% (active)
15,CN(C)CCOC1c2ccccc2-c2ccccc21,-24.9%
16,O=C(O)C(c1cccs1)C1(O)CCCCC1 (stereo not drawn),5.75%
17,COc1ccc(C(=O)C(OP(=O)(OC)OC)c2ccccc2OC)cc1 (stereo not drawn),0%
18,O=C(c1cccs1)n1nc(NCc2ccccc2)nc1NCc1ccccc1,-57.7% (active)
19,CN1C(=O)C(CC(=O)Nc2ccccc2)S/C1=N/c1nccs1 (stereo not drawn),-2.9%
20,CS(=O)(=O)c1sc(C(=O)NC(=S)Nc2ccc(OC(F)(F)F)cc2)c2c1C=CCC2,21.9%
21,COc1ccc(C(=O)CN2C(=O)NC3(CCc4ccccc43)C2=O)c(OC)c1 (stereo not drawn),-22.2%
22,COc1ccc(NC(=O)C2(C)Cc3c(-c4cccc(NC(C)=O)c4)ccnc3O2)cc1OC (stereo not drawn),-4.57%

row,Compound,activity change
1,CCCc1c(C)nc2scc(-c3ccc(Cl)cc3)n2c1=O,26.4%
2,COc1ncnc2c1ncn2CCCNCCN1CCOCC1,44.5%
3,Cc1ccc2oc(=O)ccc2c1,12.6%
4,CCCCN(C=O)c1c(CC)nc2c(OCc3ccccc3C(=O)OC)cccn12,0%
5,CC(C)S(=O)(=O)c1csc(NC(=O)Nc2ccc(Cl)cc2)c1Cl,-95.1% (active)
6,CCCCn1c(SCC(=O)NCC2CCCO2)nc2ccc(N3CCOCC3)cc2c1=O (stereo not drawn),-7.71%
7,Cc1cccc(CC2(O)C(=O)Nc3ccccc32)n1 (stereo not drawn),12.5%
8,O=C(/C(=N\O)n1cncn1)c1ccc(Br)cc1Br,-12.3%
9,COc1ccccc1NC(=O)CSc1nc2sc3c(c2c(=O)n1-c1ccccc1)CCN(C)C3,-4.77%
10,CCN(C(=O)COc1ccc(C(=O)c2ccccc2)cc1)c1ccccc1,-69.8% (active)
11,CC(=O)Nc1cccc(NC(=O)c2ccc3c(c2)CCN3S(C)(=O)=O)c1,-15.8%
12,Cc1nnc(NC(=O)Nc2ccc(Cl)c(Cl)c2)s1,-94% (active)
13,CCc1nc(C)cn1S(=O)(=O)c1cc([N+](=O)[O-])ccc1Cl,-82.5% (active)
14,CSCCC(NC(=O)C1CCC(C)CC1)C(=O)NCc1ccco1 (stereo not drawn),-25.5%
15,COc1cccc(CNC(=O)CN2C(=O)NC(Cc3ccccc3)(c3ccccc3)C2=O)c1 (stereo not drawn),-58.8% (active)
16,COc1cc2c(cc1OC)C(c1cccc([N+](=O)[O-])c1)=NCC2,-7.18%
17,OC[C@@H]1CN(Cc2ccc(Cl)cc2)C[C@H](n2cnc3c(NCc4ccncc4)ncnc32)O1,-7%
18,CCOC(=O)C1=C(N)N(c2ccc(C)cc2)C2=C(C(=O)CCC2)C1c1cccs1 (stereo not drawn),-55.3% (active)
19,COc1ccc(C(=O)ON=C2c3ccccc3-c3ccccc32)cc1OC,0%
20,CC(C)(O)C#Cc1ccc(CNC[C@H]2O[C@@H](n3cnc4c(=O)[nH]c(N)nc43)[C@H](O)[C@@H]2O)s1,0%
21,CN1OC[C@@H]2CN(C(=O)C(C)(C)C)[C@H](c3ccc(-n4ccnc4)cc3)C[C@@H]21,-20.8%
22,C#Cc1cc(N2CCN(C(=O)c3ccoc3)CC2)n2nc(-c3cccc(Cl)c3)cc2n1,-109% (active)
